Experimental data from ChEMBL document CHEMBL1157539, “Thousands of chemical starting points for antimalarial lead identification” (Nature, 2010).

tested on: Plasmodium falciparum; assay: GSK_TCMDC: Inhibition of Plasmodium falciparum 3D7 in whole red blood cells, using parasite LDH activity as an index of growth. Test compounds present at 2uM; type: functional

| SMILES | Inhibition [%] |
| --- | --- |
| O=C(Nc1ccc(F)cc1F)NC1CCN(c2ccnc3cc(Cl)ccc23)C1.O=C(O)C(F)(F)F (centres undefined) | 100 |
| FC(F)(F)c1ccc2[nH]c(-c3ccc(-c4cccc(CNCc5cnn(-c6ccccc6)n5)c4)s3)nc2c1.O=C(O)C(F)(F)F | 100 |
| O=C(Nc1ccc(-c2nc3ccccc3[nH]2)cc1)C1CCN(Cc2ccccc2)CC1 | 100 |
| O=C(O)C(F)(F)F.Oc1ccc(CCNc2nc(NCc3ccccc3-c3ccc(C(F)(F)F)cc3)nc(NC3CCNCC3)n2)cc1 | 97 |
| CON=Cc1sc(CNCCCN=c2cc(O)c3ccccc3[nH]2)c(C)c1Br.Cl | 96 |

tested on: Plasmodium falciparum; assay: GSK_TCMDC: Inhibition of Plasmodium falciparum Dd2 in whole red blood cells, using parasite LDH activity as an index of growth. Test compounds present at 2uM; type: functional

| SMILES | Inhibition [%] |
| --- | --- |
| O=C(O)C(F)(F)F.O=[N+]([O-])c1cccc(CNCC2CCC(CNCc3cccc([N+](=O)[O-])c3)CC2)c1 (centres undefined) | 76 |
| COc1cc2c(=O)c(Cc3ccc(Cl)cc3)c(C)[nH]c2cc1F | 28 |
| CN(C)c1ccc(-c2ccc(C(=O)NC3CCN(Cc4ccc(C(C)(C)C)cc4)CC3)s2)cc1.O=C(O)C(F)(F)F | 59 |
| CC(C)CNC(=O)CN1C(=O)C(c2ccccc2)(c2ccccc2)N=C1N | 46 |
| COCCN1CCC(N(Cc2ccc(-c3ccc(OC(F)(F)F)cc3)cc2)C(=O)Cn2c(CCc3cccc(F)c3F)cc(=O)c3ccccc32)CC1.O=C(O)C(O)C(O)C(=O)O | 92 |
| Cc1cc(NCCC(=O)Nc2ccccc2)nc(NCCOc2ccccc2)n1.O=C(O)C(F)(F)F | 9 |
| COc1ccc2ncc(F)c(CCN3CC[C@H](NC(=O)c4ccc5c(n4)NC(=O)CS5)[C@H](O)C3)c2n1.Cl | 88 |
| CCCCN(CCCC)CCNC(=O)c1cccc(NC(=O)N2CCc3cc(SC)c(C(F)(F)F)cc32)c1 | 32 |
| O=C(NCC(c1ccc(C(F)(F)F)cc1)N1CCCC1)c1cc(-c2ccncc2)c(-c2cccc(O)c2)o1.O=C(O)C(F)(F)F (centres undefined) | 53 |
| Br.CC1(C)NC(N)=NC(=N)N1OCCCNC(=O)c1ccc([N+](=O)[O-])cc1 | 97 |
| N#Cc1cccc(Nc2nccc(NCC(O)c3cccc(C(F)(F)F)c3)n2)c1 (centres undefined) | 84 |
| CCOC(=O)c1cnc2c(OC)cc(OC)c(Cl)c2c1Nc1cccc(C)c1C | 99 |
| O=[N+]([O-])c1ccc(Nc2nc(N/N=C/c3cc(Cl)cc(Cl)c3O)nc(Nc3ccccc3)n2)cc1 | 72 |
| O=C(Nc1ccccc1)NC1CCN(CCC2(c3ccc(Cl)c(Cl)c3)COCN(C(=O)c3ccccc3)C2)C1 (centres undefined) | 81 |
| COc1ccc(Cl)cc1N1CCN(CCCNC(=O)c2ccc(-c3nc4cnccc4[nH]3)c(Br)c2)CC1 | 15 |
| FC(F)(F)c1cccc(Nc2nc3nonc3nc2NC2C3CC4CC(C3)CC2C4)c1 (centres undefined) | 100 |
| O=C(NCCCCN1CCC(c2c[nH]c3ccccc23)CC1)c1sc(-c2ccc(C(F)(F)F)cc2)nc1CO | 3 |
| CO/C(=C\C=C\c1cc2cc(Cl)c(Cl)cc2[nH]1)C(=O)NCCCN1CCCC[C@@H]1C | 83 |
| Cc1cc(C)n2nc(C(=O)Nc3cc(C(F)(F)F)ccc3N3CCOCC3)nc2n1 | 91 |
| CC(C)c1ccc(CN2CCCCC(NC(=O)c3cc(-c4cccc(F)c4)cs3)C2)cc1.O=C(O)C(F)(F)F (centres undefined) | 13 |
| Cc1nn(-c2ccnc3cc(Cl)ccc23)c(C)c1C(=O)NCc1cc(Cl)cc(Cl)c1 | 53 |
| COc1ccccc1N1CCN(CCCCNC(=O)c2ccc(NC(=O)c3cc4ccccc4o3)cc2)CC1 | 2 |
| Cc1ccc(C(=O)Cn2nc(-c3ccc(C)c(S(=O)(=O)N4CCCCC4)c3)ccc2=O)cc1 | 76 |
| O=C(Nc1ccc(-c2nc3cc4ccccc4cc3[nH]2)cc1)c1cccc(Br)c1 | 89 |
| CN(C)c1nc2cc(-n3cnc4cc(-c5ccc(Cl)cc5)sc4c3=O)ccc2n1CCCN1CCCCC1.O=C(O)C(F)(F)F | 23 |
| O=C(Nc1ccc(N2CCN(C(=O)/C=C/c3ccccc3)CC2)c(Cl)c1)c1ccc([N+](=O)[O-])o1 | 90 |
| CN(c1ccc(F)cc1)S(=O)(=O)c1ccc(Cl)c(C(=O)Nc2cccc(C#N)c2)c1 | 58 |
| O=C(C=Cc1ccc(Cl)c(Cl)c1)NCCCCCN1CCC(CCCNS(=O)(=O)c2cccc(C(F)(F)F)c2)CC1 | 59 |
| Cc1cc(NC(=O)c2coc3cc(F)c(N4CC(C)N(C)C(C)C4)cc23)cnc1-c1ccc(C#N)cc1.Cl (centres undefined) | 71 |
